PubChem BioAssay (EPA / NIEHS)
Activity calls are given as the source filed them. The calls were made as follows: active = hit-call score of the fitted dose curve at least 0.9, where 1 is the maximum; inactive = score below 0.9.

Experiments:
[1] = APR_HepG2_CellLoss_72hr: Apredica 72-hour HepG2 Assay for Cell Loss (AID 2282915); conditions: high-content imaging
Summary of the method: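 HepG2 cells exposed 72 h to compound at 0.39–200 uM (10 concentrations, duplicate) in 0.5% DMSO. Fixed with 3.7% formaldehyde and Hoechst 33342-stained. Imaged at 20x; nuclear count gives cell number, fitted bidirectionally versus DMSO.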

[2] = APR_HepG2_P-H2AX_72hr: Apredica 72-hour HepG2 Assay for H2AX Phosphorylation (AID 2282916); conditions: imaging, actives raise or lower the signal;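 also: phospho-histone H2A.x immunostain intensity per cell marking DNA damage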
Summary of the method: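 Human hepatoma HepG2 cells are dosed across ten concentrations (0.39 to 200 uM, 0.5% v/v DMSO) and incubated 72 hr. Phospho-histone H2A.x is then detected by antibody staining alongside c-Jun and Hoechst, and quantified by automated fluorescence imaging.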

[3] = APR_HepG2_MitoMembPot_72hr: Apredica 72-hour HepG2 Assay for Mitochondrial Membrane Potential (AID 2282917); conditions: imaging, actives raise or lower the signal
Summary of the method: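 HepG2 cells dosed 72 hr with compound at 0.39–200 uM in duplicate, 0.5% v/v DMSO final. Mitochondria stained with 250 nM MitoTracker Red CMXRos for 30 min before formaldehyde fixation, imaged by high-content fluorescence; bidirectional fit versus DMSO.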

[4] = APR_HepG2_MitoticArrest_72hr: Apredica 72-hour HepG2 Assay for Mitotic Arrest (AID 2282918); conditions: high-content imaging, actives raise or lower the signal
Summary of the method: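 HepG2 cells treated 72 h at 0.39–200 uM, 0.5% DMSO final; formaldehyde-fixed, stained with Hoechst 33342 and phospho-histone H3 antibody, imaged by high-content fluorescence; bidirectional fit versus DMSO.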

[5] = APR_HepG2_MicrotubuleCSK_72hr: Apredica 72-hour HepG2 Assay for Microtubule CSK Stabilty (AID 2282919); conditions: HepG2 microtubule cytoskeleton, high-content imaging, actives raise or lower the signal
Summary of the method: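 HepG2, 72 hr cmpd exposure, 0.39–200 uM (10 pts, duplicate), 0.5% DMSO. 3.7% formaldehyde fix, 0.5% Triton perm, anti-alpha-tubulin/Cy5 plus Hoechst. HCS fluorescence intensity; bidirectional fit vs DMSO baseline; taxol as positive control.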

[6] = APR_HepG2_P-H2AX_24hr: Apredica 24-hour HepG2 Assay for H2AX Phosphorylation (AID 2282920); conditions: high-content imaging, actives raise or lower the signal
Summary of the method: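 HepG2 cells dosed 24 h at 0.39–200 uM (10 points, duplicate, 0.5% DMSO final). Formaldehyde-fixed and permeabilized, then immunostained for phospho-H2A.x with Hoechst. Fluorescence quantified by high-content imaging, fitted bidirectionally versus DMSO.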

[7] = APR_HepG2_StressKinase_72hr: Apredica 72-hour HepG2 Assay for Stress Kinase (AID 2282921); conditions: HepG2 stress kinase (phospho-c-Jun) imaging, actives raise or lower the signal
Summary of the method: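 After a 72 h compound treatment spanning 0.39 to 200 uM, formaldehyde-fixed cells are labelled for phosphorylated c-Jun and nuclei, imaged by automated fluorescence microscopy, and activity is fitted in both directions relative to DMSO controls.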

[8] = APR_HepG2_StressKinase_24hr: Apredica 24-hour HepG2 Assay for Stress Kinase (AID 2282922); conditions: HepG2 stress kinase (phospho-c-Jun) imaging, actives raise or lower the signal
Summary of the method: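 Read-out: phospho-c-Jun immunofluorescence (Cy3 secondary) quantified by high-content imaging at 20x, nuclei defined by Hoechst 33342. Human HepG2 liver cells dosed 24 hr, 0.39–200 uM, DMSO 0.5% v/v; gain or loss of signal fitted relative to DMSO.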

[9] = APR_HepG2_p53Act_72hr: Apredica 72-hour HepG2 Assay for p53 Activation (AID 2282923); conditions: high-content imaging, actives raise or lower the signal;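 also: average cellular p53 protein immunofluorescence intensity in HepG2 cells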
Summary of the method: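 Imaging-based endpoint: after 72 hr compound exposure (up to 200 uM, 0.5% DMSO), fixed and permeabilized monolayers were labelled with anti-p53 antibody and imaged; signal change in either direction was fitted relative to DMSO controls.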

[10] = APR_HepG2_NuclearSize_72hr: Apredica 72-hour HepG2 Assay for Nuclear Size (AID 2282925); conditions: high-content imaging, actives raise or lower the signal
Summary of the method: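 Read-out: nuclear diameter from Hoechst 33342 images (ArrayScan, 20x, six fields/well), via cell-cycle image analysis. HepG2 were dosed 0.39–200 uM for 72 hr in 0.5% DMSO. Bidirectional fit relative to DMSO.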

[11] = ATG_CRE_CIS: Attagene CIS-FACTORIAL HepG2 Assay for human cAMP Responsive Element (CRE) binding protein 3 (AID 2282926); conditions: HepG2 CRE cis-reporter, Attagene multiplexed mRNA; actives raise or lower the signal
Summary of the method: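 Induced reporter mRNA from a CRE cis element, measured in HepG2 among many multiplexed units at 24 h. Detection used RT-PCR plus capillary electrophoresis of fluorescent fragments; DMSO served as negative control.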

[12] = target: CCAAT/enhancer-binding protein beta (Homo sapiens) (UniProt P17676); assay: ATG_C_EBP_CIS: Attagene CIS-FACTORIAL HepG2 Assay for human CCAAT/Enhancer Binding Protein (C/EBP) beta (AID 2282927); conditions: HepG2 Attagene cis-factorial transcription factor reporter; actives raise or lower the signal
Summary of the method: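 HepG2 transiently transfected with multiplexed reporter units under cis-regulatory promoters reporting endogenous C/EBPb activity. After 24 h exposure, reporter mRNA assayed by RT-PCR, fluorescent labelling, HpaI digestion and capillary electrophoresis; bidirectional fitting versus DMSO.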

[13] = ATG_CMV_CIS: Attagene CIS-FACTORIAL HepG2 Assay for human CMV (Internal Marker) (AID 2282928); conditions: HepG2 CMV promoter reporter, transcription factor profiling; actives raise or lower the signal;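 also: endpoint acts as a background internal control marker rather than a target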
Summary of the method: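 Reporter transcripts from transfected HepG2 cells are isolated after 24 h of chemical dosing, reverse-transcribed and amplified. Fragments labeled with 6-FAM are cut with HpaI and quantified by capillary electrophoresis; DMSO defines baseline.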

[14] = ATG_DR4_LXR_CIS: Attagene CIS-FACTORIAL HepG2 Assay for human Liver X Receptor (LXR), DR4 submotif (AID 2282929); conditions: HepG2 Attagene DR4 cis-reporter, mRNA transcription; actives raise or lower the signal
Summary of the method: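 Endogenous factor activity at a DR4 cis-element is read as reporter mRNA in transiently transfected HepG2 cells. Exposure lasts 24 h; transcripts are amplified, fluorescently labelled and sized by capillary electrophoresis, with DMSO as baseline.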

[15] = target: Aryl hydrocarbon receptor (Homo sapiens) (UniProt P35869); assay: ATG_Ahr_CIS: Attagene CIS-FACTORIAL HepG2 Assay for human Aryl Hydrocarbon Receptor (Ahr) (AID 2282930); conditions: HepG2 AhR cis-factorial reporter transcription; actives raise or lower the signal
Summary of the method: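 HepG2 cells transiently transfected with cis-element-driven multiplexed reporter units; endogenous AhR activity read as reporter mRNA 24 h after dosing, via RT-PCR, 6-FAM labelling, HpaI digestion and capillary electrophoresis. Bidirectional fit relative to DMSO.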

[16] = ATG_AP_1_CIS: Attagene CIS-FACTORIAL HepG2 Assay for human Activator Protein 1 (AP-1) (AID 2282931); conditions: HepG2 Attagene cis-factorial AP-1 reporter mRNA; actives raise or lower the signal
Summary of the method: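 Fluorescence of labelled PCR fragments separated by capillary electrophoresis gives reporter mRNA levels. HepG2 with transfected cis-regulated reporter units, 24 h exposure; DMSO serves as baseline for bidirectional curve fits.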

[17] = ATG_AP_2_CIS: Attagene CIS-FACTORIAL HepG2 Assay for human Activator Protein 2 (AP-2) (AID 2282932); conditions: HepG2 AP-2 cis-reporter, Attagene transcription factor profiling; actives raise or lower the signal
Summary of the method: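 Liver-derived HepG2 line, cis-reporter system measuring endogenous factors; 24 h dosing; reporter mRNA detected by fluorescent RT-PCR and capillary electrophoresis.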

[18] = ATG_BRE_CIS: Attagene CIS-FACTORIAL HepG2 Assay for human Bone Morphogenetic Protein (BMP) Response Element (BRE) (AID 2282933); conditions: HepG2 BMP response element reporter, Attagene transcription factor profiling; actives raise or lower the signal
Summary of the method: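 Gain- or loss-of-signal was derived by bidirectional fitting against DMSO controls. The signal came from reporter mRNA, measured by RT-PCR and capillary electrophoresis, in HepG2 cells transiently carrying multiple reporter units and dosed for 24 h.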

[19] = target: Retinoic acid receptor alpha (Homo sapiens) (UniProt P10276); assay: ATG_DR5_RAR_CIS: Attagene CIS-FACTORIAL HepG2 Assay for human Retinoic Acid Receptor Alpha (RARE), DR5 submotif (AID 2282934); conditions: HepG2 Attagene cis-factorial RARE DR5 reporter, mRNA; actives raise or lower the signal;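 as to AC50: reporter responds to endogenous RAR alpha beta and gamma in HepG2 not RARA alone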
Summary of the method: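 HepG2 cells transiently transfected with multiplexed reporter units; DR5 cis-element drives reporter through endogenous transcription factors. After 24 h dosing, reporter mRNA quantified by RT-PCR, fluorescent labeling, HpaI digestion and capillary electrophoresis; bidirectional fitting versus DMSO.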

[20] = APR_HepG2_MitoMass_72hr: Apredica 72-hour HepG2 Assay for Mitochondrial Mass (AID 2282924); conditions: high-content imaging, actives raise or lower the signal;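 also: MitoTracker Red CMXRos stain intensity per cell imaged as mitochondrial mass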
Summary of the method: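 Read-out: MitoTracker Red fluorescence intensity from automated imaging (20x, six fields per well) in human HepG2 liver cells. Dosing ran 72 hr, 0.39–200 uM, 0.5% DMSO; bidirectional curve fitting versus DMSO baseline.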

Measured: AC50

Chain of CCAAT/enhancer-binding protein beta (Homo sapiens) (P17676 whole entry, looked up): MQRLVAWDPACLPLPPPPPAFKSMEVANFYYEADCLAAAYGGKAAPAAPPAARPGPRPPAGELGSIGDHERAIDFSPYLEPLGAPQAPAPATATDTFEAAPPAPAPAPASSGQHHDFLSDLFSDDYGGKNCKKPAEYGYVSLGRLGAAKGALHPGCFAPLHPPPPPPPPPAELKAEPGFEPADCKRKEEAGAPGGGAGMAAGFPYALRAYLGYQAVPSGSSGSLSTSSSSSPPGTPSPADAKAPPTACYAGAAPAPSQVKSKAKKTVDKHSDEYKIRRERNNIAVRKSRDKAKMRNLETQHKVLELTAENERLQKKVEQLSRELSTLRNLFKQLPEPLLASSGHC
Chain of Retinoic acid receptor alpha (Homo sapiens) (P10276 whole entry, looked up): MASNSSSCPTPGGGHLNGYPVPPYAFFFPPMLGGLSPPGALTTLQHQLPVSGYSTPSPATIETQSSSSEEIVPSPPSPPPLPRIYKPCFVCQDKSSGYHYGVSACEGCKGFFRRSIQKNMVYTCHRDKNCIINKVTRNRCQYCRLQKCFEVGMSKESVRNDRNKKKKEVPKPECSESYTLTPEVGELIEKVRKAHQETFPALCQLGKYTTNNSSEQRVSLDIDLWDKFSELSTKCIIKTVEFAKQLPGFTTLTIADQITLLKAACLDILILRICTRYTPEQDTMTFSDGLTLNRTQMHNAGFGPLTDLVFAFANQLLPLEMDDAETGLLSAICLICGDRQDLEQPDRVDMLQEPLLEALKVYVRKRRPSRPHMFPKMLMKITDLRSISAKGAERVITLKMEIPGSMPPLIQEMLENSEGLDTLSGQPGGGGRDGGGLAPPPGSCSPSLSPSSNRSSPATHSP
Chain of Aryl hydrocarbon receptor (Homo sapiens) (P35869 whole entry, looked up): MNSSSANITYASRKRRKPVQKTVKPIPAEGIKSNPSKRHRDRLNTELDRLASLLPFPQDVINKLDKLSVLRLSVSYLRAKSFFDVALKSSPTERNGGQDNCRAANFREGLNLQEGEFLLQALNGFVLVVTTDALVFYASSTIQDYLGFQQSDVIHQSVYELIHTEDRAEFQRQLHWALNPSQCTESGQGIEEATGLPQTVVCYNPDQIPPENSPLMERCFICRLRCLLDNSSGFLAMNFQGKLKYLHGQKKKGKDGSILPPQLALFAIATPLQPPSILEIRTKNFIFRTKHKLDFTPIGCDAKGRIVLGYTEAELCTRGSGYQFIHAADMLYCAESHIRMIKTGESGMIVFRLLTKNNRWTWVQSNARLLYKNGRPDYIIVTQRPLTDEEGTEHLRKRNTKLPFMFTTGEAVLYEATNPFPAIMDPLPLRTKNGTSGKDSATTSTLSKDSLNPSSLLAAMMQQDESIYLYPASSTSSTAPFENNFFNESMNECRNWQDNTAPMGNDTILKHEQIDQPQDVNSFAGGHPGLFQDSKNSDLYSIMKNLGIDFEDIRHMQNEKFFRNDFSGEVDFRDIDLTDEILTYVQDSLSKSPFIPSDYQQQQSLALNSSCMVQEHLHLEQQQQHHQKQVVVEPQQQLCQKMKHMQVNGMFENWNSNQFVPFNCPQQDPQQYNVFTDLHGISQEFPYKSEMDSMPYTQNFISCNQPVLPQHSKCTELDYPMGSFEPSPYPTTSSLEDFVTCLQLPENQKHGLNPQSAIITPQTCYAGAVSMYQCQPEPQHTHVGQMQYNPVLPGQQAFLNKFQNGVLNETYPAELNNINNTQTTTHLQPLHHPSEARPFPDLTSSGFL

O=C(Nc1ccccc1-c1ccc(Cl)cc1)c1cccnc1Cl
active: [12] 10.3 µM
not listed: [20]
inactive: all other assays above

CCCCC(O)(Cn1cncn1)c1ccc(Cl)cc1Cl (centres undefined)
active: [1] 74.4 µM | [6] 109 µM | [9] 120 µM | [13] 19.5 µM | [16] 50 µM | [18] 33.3 µM
not listed: [7] | [19]
inactive: all other assays above

CCC(C)n1c(=O)[nH]c(C)c(Br)c1=O (centres undefined)
not listed: [7] | [19] | [20]
inactive: all other assays above

CCOP(=O)(OCC)Oc1nc(Cl)c(Cl)cc1Cl
active: [13] 19.6 µM
not listed: [7] | [20]
inactive: all other assays above

CCCCC(C#N)(Cn1cncn1)c1ccc(Cl)cc1 (centres undefined)
active: [1] 103 µM
inactive: all other assays above

Clc1cccc(C(Cl)(Cl)Cl)n1
not listed: [7] | [19] | [20]
inactive: all other assays above

O=C1C2CC=CCC2C(=O)N1SC(Cl)(Cl)Cl (centres undefined)
active: [1] 100 µM | [2] 88.1 µM | [4] 100 µM | [6] 45.2 µM | [8] 28.1 µM
not listed: [7] | [20]
inactive: all other assays above

O=C(O)c1c(Cl)ccc2cc(Cl)cnc12
not listed: [9]
inactive: all other assays above

CC(C)(C)C(=O)C(Oc1ccc(Cl)cc1)n1cncn1 (centres undefined)
active: [1] 78.6 µM | [11] 41.9 µM | [12] 50 µM | [15] 34.7 µM | [16] 74.2 µM | [18] 50 µM | [19] 12.8 µM
not listed: [20]
inactive: all other assays above

CNC(=O)Oc1cccc2ccccc12
active: [1] 102 µM | [2] 97.3 µM | [3] 76.9 µM | [6] 102 µM | [20] 36 µM | [13] 50 µM | [15] 6.71 µM | [18] 23.6 µM
inactive: all other assays above

CCOC(=O)C(C)OC(=O)c1cc(Oc2ccc(C(F)(F)F)cc2Cl)ccc1[N+](=O)[O-] (centres undefined)
active: [1] 41 µM | [3] 19.8 µM | [15] 14.7 µM | [18] 17.8 µM
not listed: [7]
inactive: all other assays above

N#Cc1c(Cl)cccc1Cl
not listed: [3] | [19]
inactive: all other assays above

CCCN(CC)CC1COC2(CCC(C(C)(C)C)CC2)O1 (centres undefined)
inactive: [3] | [6] | [8] | [9] | [20] | [10] | [12] | [14] | [17]
active: [1] 69.3 µM | [2] 80.6 µM | [4] 70.2 µM | [5] 62.5 µM | [11] 13.6 µM | [13] 17.8 µM | [15] 26.1 µM | [16] 19.7 µM | [18] 22.2 µM | [19] 2.75 µM

COc1cc(Cl)c(OC)cc1Cl
not listed: [7] | [20]
inactive: all other assays above
